# Source: PubChem (National Center for Advancing Translational Sciences (NCATS))
# This is a sample that favours compounds with a hit; in the whole collection about 11% have one here.
# L3MBTL1 block: L3MBTL1 (human) inhibition. Q9Y468. AlphaScreen L3MBTL1–H3K9me1 peptide binding. Potency, µM (series often up to 57.1 µM), hits mostly inhibitors. 230,000 compounds, 0.66% hits; also: nearly all actives have a fitted effect of over 60% in size
#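 AlphaScreen assay: L3MBTL1 (50 nM final) was preincubated 30 min at room temperature with biotinylated H3(1-15)K9me1 peptide (75 nM final), then 30 min with library compounds; streptavidin donor and nickel chelate acceptor beads (10 ug/mL final) added, 30 min dark.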
# BAZ2B inh: inhibitors of human BAZ2B bromodomain | Q9UIF8 | AlphaScreen BAZ2B-H3K14Ac peptide displacement | Potency, µM (top dose mostly 114 µM), most hits filed as inhibitors | 360,000 compounds, 4.4% hits | AID 504333; also: nearly all actives have a fitted effect of over 60% in size
#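 In this displacement format the biotinylated H3(5-23) peptide acetylated at Lys14 serves as ligand at 50 nM, with BAZ2B at 50 nM in PBS pH 7.4 containing 0.01% Tween-20. Donor and acceptor beads are 10 ug/mL final.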
# JMJD2A Tudor inh: JMJD2A Tudor domain (human) inhibition. AlphaScreen JMJD2A-Tudor / H3K4me3 peptide binding. Potency, µM (doses to about 114 µM), hits mostly inhibitors. 390,000 compounds, 4.4% hits. AID 504339; also: nearly all actives have a fitted effect of over 50% in size
# HP1b binding inh: blocks HP1-beta chromodomain binding to methylated histone tails; AlphaScreen HP1-beta / biotin-H3K9me3 peptide binding; 390,000 compounds, 0.56% hits; P83916; AID 540317; Potency, µM (highest dose often 114 µM), hits mostly inhibitors; also: nearly all actives have a fitted effect of over 70% in size
# Target sequence (P83916 whole entry, looked up): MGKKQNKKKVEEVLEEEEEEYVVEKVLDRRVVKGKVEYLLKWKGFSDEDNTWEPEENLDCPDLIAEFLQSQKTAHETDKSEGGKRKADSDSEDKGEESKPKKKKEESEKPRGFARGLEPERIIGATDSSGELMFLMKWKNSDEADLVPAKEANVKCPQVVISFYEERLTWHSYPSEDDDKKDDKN
#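 HP1-beta protein (50 nM final) preincubated 30 min at room temperature with biotinylated H3(1-18)K9me3 peptide (50 nM) in PBS pH 7.4, 0.01% Tween-20, then compound added for 30 min. AlphaScreen streptavidin donor/nickel chelate acceptor beads (10 ug/mL final), 30 min dark, luminescence read.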
# G9a block: inhibitors of human histone lysine methyltransferase G9a; G9a H3K9 monomethylation, AlphaScreen, 2 h; AID 504332; Q96KQ7; Potency, µM (highest dose often 102 µM), actives largely listed as inhibitors; 350,000 compounds, 8.8% hits; also: nearly all actives have a fitted effect of over 75% in size
# Target sequence (Q96KQ7 913-1193 limits assumed): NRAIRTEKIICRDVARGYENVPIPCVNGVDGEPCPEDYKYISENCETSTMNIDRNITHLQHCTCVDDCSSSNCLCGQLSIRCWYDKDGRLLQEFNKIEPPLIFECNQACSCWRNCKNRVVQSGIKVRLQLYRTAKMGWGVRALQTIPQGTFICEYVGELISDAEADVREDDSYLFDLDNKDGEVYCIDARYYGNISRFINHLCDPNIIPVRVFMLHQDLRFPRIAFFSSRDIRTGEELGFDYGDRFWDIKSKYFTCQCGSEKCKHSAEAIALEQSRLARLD
#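 Enzyme 20 nM + cpd, 15 min RT; add b-H3K9 pep 500 nM / SAM 20 uM; 2 h RT; anti-H3K9me1 Ab 0.5 ug/mL + SA donor / anti-rabbit acceptor beads 20 ug/mL each, 10 min; AlphaScreen read.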
# Hits are given with their value; n = inactive; u = inconclusive; x = no result given; ! = repeats disagree; [ ] = dose if it differs, or a comment. Calls follow the shape of the dose curve; as a rule, active = well fitted inhibition curve with a large enough effect; inconclusive = small, poorly fitted or top-dose-only effect; inactive = no such curve, though single readings can be large or run the other way.
SMILES,L3MBTL1 block,BAZ2B inh,JMJD2A Tudor inh,HP1b binding inh,G9a block
CCOc1cc(/C=N/Nc2nc(Nc3ccccc3)nc(N3CCCCC3)n2)ccc1OCC(=O)O,n,n,u,n,u
COc1ccc(OCC2CCNCC2)cc1,x,n,n,n,50µM
CCOc1cccc(C(=O)N(Cc2ccc(C)o2)C2CCS(=O)(=O)C2)c1 (stereo unspecified),x,n,n,n,n
O=S(=O)(Nc1nc2ccccc2nc1Cl)c1ccccc1,n,n,n,n,40µM
COc1cc(C2/C(=C(\O)c3ccc4c(c3)OCCO4)C(=O)C(=O)N2CCN2CCOCC2)cc(OC)c1OC (stereo unspecified),x,n,u,n,x
CCOc1ccc(NC(=O)c2cc3ccccc3cc2O)cc1,x,56µM,79µM,n,n[12.7 µM]
CN1C(=O)Cc2cc(S(=O)(=O)CCC(=O)Nc3ccc(Cl)cc3)ccc21,x,n,n,n,n
COc1ccc(C2Nc3ccccc3C(=O)N2Cc2ccco2)cc1COc1ccc(N)cc1 (stereo unspecified),x,x,22µM,x,x
Cc1nn(CCCC(=O)NCc2ccccc2)c(=O)c2cc3sccc3n12,x,n,n,n,n
C[C@@H](C(=O)Nc1ccc2ccccc2c1)[C@H]1C[C@]1(C)[C@H](NC(=O)c1cnccn1)c1ccccc1,n,u,n,n,n
C/C(CCc1ccc2c(c1)OCO2)=N\N=C(/N)SC1CC(=O)N(c2ccccc2F)C1=O (stereo unspecified),n,16µM,n,n,n[0.501 µM]
O=C(NC(=S)N1CCCCCC1)C1CC1,n,n,n,n,28µM
NC(=O)Cc1nc(-c2ccc([N+](=O)[O-])cc2)cs1,x,n,n,n,n
Oc1ccc2ccccc2c1C=NCc1ccccc1,u,n,u,n,28.2µM
CC(C)N1CCc2c(sc(NC(=O)c3ccco3)c2C(N)=O)C1,x,n,n,n,x
Cc1nc(N)sc1N=Nc1ccc(F)cc1,x,n,u,u,45µM
C=CCn1c(SCC(=O)NCC2CCCO2)nc2scc(-c3ccc(OC)cc3)c2c1=O (stereo unspecified),x,n,n,n,n
Cc1ccc(CN2CCC(CNc3ncnc4onc(-c5ccc(F)cc5)c34)CC2)cc1,x,n,n,n,n
C=CCn1c(Cc2c[nH]c3ccccc23)n[nH]c1=S,n,n,8.91µM,n,6.31µM
COC(=O)c1ccc(O)cc1,x,n,n,n,n
COc1cccc(CNS(=O)(=O)c2ccccc2Br)c1OC,x,x,79.4µM,n,x
COc1cc(OC)cc(C(=O)NNC(=S)NC2CC2)c1,n,n,n,n,56.2µM
CCCCCCSC1=C(C#N)C(=O)NC2(CCCCC2)S1,n,u,56.2µM,u,12.6µM
COc1ccc(Cl)cc1Nc1cc(C)nc2nc(-c3ccccc3C)nn12,x,n,n,n,n
CCOC(=O)Nc1ccc(S(=O)(=O)Nc2cc(C)on2)cc1,n,n,n,n,n[12.7 µM]
SMILES,L3MBTL1 block,BAZ2B inh,JMJD2A Tudor inh,HP1b binding inh,G9a block
COC(=O)C1=C(C)OC(N)=C(C#N)C1c1ccc(OC)c(OC)c1OC (stereo unspecified),n,n,n,n,n[12.7 µM]
CCOc1ccccc1N1CCN(CC(=O)Nc2cc(C)on2)CC1,n,n,n,n,n
COc1ccc(OCCCC(=O)Nc2nc(C)c(C(C)=O)s2)cc1,n,n,u,n,n[0.501 µM]
COc1ccc(-c2cc(OC(=O)c3cccc(Cl)c3)c3c(C)oc(C)c3c(=O)c2)cc1,x,50µM,u,n,14µM
O=C(c1cc2n(n1)C(C(F)(F)F)CC(c1ccco1)N2)N1CCc2ccccc2C1 (stereo unspecified),n[11.4 µM],u,n,n,u
COc1ccc(Nc2cc(C(=O)NCCCN3CCN(C)CC3)c3ccccc3n2)cc1OC,n,n,n,n,3.55µM
O=C1c2ccccc2C(=O)c2c(NCCCN(CCO)CCO)cccc21,u,28.2µM,39.8µM,25.1µM,44.7µM
N#C/C(=C(\O)c1cc(Cl)sc1Cl)c1nc2ccccc2[nH]1,x,71µM,n,n,n
Cc1ccc(N2C(=O)CC(N(O)C3CC(=O)N(c4ccc(C)cc4)C3=O)C2=O)cc1 (stereo unspecified),n,n,n,n,u
CC(C)C[C@@H](CN)NC(=O)c1nc[nH]c1C(=O)N[C@@H](C)C(=O)CNC[C@H](CC(C)C)NC(=O)c1nc[nH]c1C(=O)N[C@@H](Cc1ccccc1)C(=O)O,x,x,79µM,n,x
COc1ccc(C)cc1NCc1cccc(OC)c1OC,n,44.7µM,6.31µM,u,7.94µM
CC1(C)CC1C(=O)Nc1ccc([N+](=O)[O-])cc1Br (stereo unspecified),n,n,n,n,n
O=C1c2cccc3cccc(c23)C(=O)N1CCCc1n[nH]c(=S)n1-c1ccccc1,n,n,13µM,n,4µM
N#Cc1c(N2C(=O)C3C4C=CC(C4)C3C2=O)sc2c1CCC2 (stereo unspecified),n,n,n,n,n[12.7 µM]
COc1ccc(-c2cc(C(=O)Nc3sc4c(c3C#N)CCCC4)no2)cc1OC,x,n,n,n,10µM
Cc1cc(OCC(=O)N(C)Cc2ccccc2)ccc1Cl,n,n,n,n,u
COc1ccc(C(=O)N2CCC[C@@]3(CCN(c4ncccn4)C3)C2)cc1,x,x,x,x,n[12.7 µM]
COc1ccc(C(=O)Nc2ccccc2N2CCCC2)cc1S(=O)(=O)N1CCOCC1,n,n,n,n,10µM
Brc1ccc(-c2nc3ncccn3c2NC2CCCCC2)o1,x,n,n,u,10µM
O=C(COc1ccc2ccccc2c1)Nc1cccc(C(=O)Nc2ccccc2C(=O)O)c1,n,n,u,n,n
CCOC(=O)N1CCN(C(=O)C2CCN(Cc3cccc(OCc4ccccc4)c3)CC2)CC1,n,u,2.2µM,u,14µM
Oc1ccc(O)c(-c2cnns2)c1,n,n,3.16µM,8.91µM,u
Cc1ccc2c(CC(=O)Nc3c(C(=O)c4ccc(C)c(F)c4)oc4ccccc34)coc2c1,x,n,n,n,n
CCC(Cc1ccccc1)NC(=O)Cn1ncc2c3ccccc3n(Cc3ccccc3)c2c1=O (stereo unspecified),x,n,n,n,n
COc1ccc(Nc2c3c(nc4ccc(NC(=O)/C=C/c5cccc(OC)c5OC)cc24)CCCC3)cc1OC,x,10µM,14µM,u,11µM
SMILES,L3MBTL1 block,BAZ2B inh,JMJD2A Tudor inh,HP1b binding inh,G9a block
O=C(Cn1c(-c2ccco2)nc2ccccc21)N1CCCCC1,n,n,n,n,n[0.501 µM]
CSc1nncc(/C(C)=N\Nc2ccccc2C)n1,x,n,n,n,2.5µM
CCc1ccc(N2CC(C(=O)Nc3nc4ccc(S(C)(=O)=O)cc4s3)CC2=O)cc1 (stereo unspecified),x,n,n,n,39.8µM
COc1cccc(Cn2c(=O)c(CCc3ccccc3)nc3cnc(OC)nc32)c1,x,x,x,x,n[12.7 µM]
Nc1ccnc2c1ncn2[C@@H]1O[C@H](CO)[C@@H](O)[C@H]1O,x,x,x,x,n
COc1cc(NCCC(=O)c2cccs2)c(OC)cc1Cl,u,40µM,40µM,56µM,7.9µM
CN(C)C(=O)c1ccc(NC(=O)COC(=O)C2CCN(S(=O)(=O)c3ccc4c(c3)OCCO4)CC2)cc1,n,n,n,n,40µM
Cc1ccc(CNc2ncnc3ccc(-c4ccc5c(c4)OCO5)cc23)s1,x,x,n,x,x
CCCCN(C)CC(O)Cn1cc(/C=C/C(=O)c2ccc(C)cc2)c2ccccc21 (stereo unspecified),x,u,50µM,n,n
CCCC(=O)OCc1cnc(C)c2oc(=O)c(C(=O)Nc3ccccc3)cc12,x,u,n,n,n
CCc1ccc(CNC(=O)CN2C(=O)CSc3c2c(C)nn3-c2ccccc2)cc1,x,n,n,n,n
